Compounds with a hit are over-represented: about 14% of the library has one in this group of screens.
Shiga toxin inh = A qHTS for Small Molecule Inhibitors of Shiga Toxin; AID 2315, 2010; inhibition, % at 38.7 µM; 9.2% of 290,000 active; Vero cells, Shiga toxin protein synthesis inhibition reporter; in the data active means inhibition mostly above about 28%, no sharp cut-off; inactive means mostly below about 43%; further: 0% is about no effect
NS1 inh = qHTS Assay for Inhibitors of Influenza NS1 Protein Function; Potency, µM (top dose mostly 46.1 µM), inactives show top-dose activity, positive = more growth; 0.4% of 270,000 active; calls by dose curve; further: potency means the concentration at half of the fitted maximal effect; actives are rising curves; nearly all actives have a fitted effect of over 50% in size
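A cell-based growth assay was used: compounds that relieve NS1-induced slow growth of budding yeast raise OD600. Assay medium was yeast nitrogen base with ammonium sulphate and -URA supplement, pH 6.0, with 2% galactose.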
CHX counter = Cycloheximide Counterscreen for Small Molecule Inhibitors of Shiga Toxin. 12% of 300,000 active. cell reporter, cycloheximide protein synthesis inhibition counterscreen. max response, %. AID 2314, 2010; in the data active means max response mostly above about 13%, no sharp cut-off; inactive means mostly below about 14%; further: read at 38.3 µM for the half of the compounds with a filed dose; 0% is about no effect
Giardia FBPA inh = qHTS Assay for Inhibitors of Fructose-1,6-bisphosphate Aldolase from Giardia Lamblia; A8B2U2; purified Giardia FBPA; Potency, µM (highest dose often 59.6 µM), for inactives: top-dose activity, negative = inhibition, actives largely listed as inhibitors; 0.71% of 290,000 active; AID 2451, 2010; further: potency means the concentration at half of the fitted maximal effect; on the % scale 0 is the no-effect control and ±100 the full control effect; nearly all actives have a fitted effect of over 55% in size
Target sequence (A8B2U2 whole entry, looked up): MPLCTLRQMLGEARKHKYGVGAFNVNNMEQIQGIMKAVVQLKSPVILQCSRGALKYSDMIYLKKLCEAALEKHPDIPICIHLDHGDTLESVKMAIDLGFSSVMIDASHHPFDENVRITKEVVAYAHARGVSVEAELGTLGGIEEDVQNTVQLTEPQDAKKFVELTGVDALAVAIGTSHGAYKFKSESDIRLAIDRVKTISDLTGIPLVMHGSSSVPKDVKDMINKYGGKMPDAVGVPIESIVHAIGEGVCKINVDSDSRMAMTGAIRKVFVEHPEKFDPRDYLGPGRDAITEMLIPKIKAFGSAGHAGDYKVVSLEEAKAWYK
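Giardia FBPA (40 nM reagent) was preincubated 10 min at RT with compound (up to 57.5 uM final), then substrate plus GAPDH/TPI/NAD/arsenate coupling system with diaphorase/resazurin was added; resorufin fluorescence (525/598 nm) was read after 20 min.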
LmPK inhibitor = qHTS Assay for Inhibitors of Leishmania Mexicana Pyruvate Kinase (LmPK). Q27686. purified LmPK, Kinase-Glo ATP luminescence, 1 h. Potency, µM (highest dose often 57.5 µM), for the others: at the highest dose activity change, negative = inhibition, hits mostly inhibitors. 0.37% of 290,000 active; further: potency means the concentration at half of the fitted maximal effect; on the % scale 0 is the no-effect control and ±100 the full control effect
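Kinase-Glo luminescence read after 1 h RT reaction of 0.1 nM LmPK with 0.5 mM PEP and 0.1 mM ADP. Activity scaled between uninhibited and enzyme-free controls.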
Starred values were filed as active, the others as inactive; ? = inconclusive; / = no result given; + = active, no number; [ ] = remark or other dose. Unless noted, the call rests on the fitted dose curve; in most records, active means well fitted curve in the direction sought with a large enough effect; inconclusive means small, poorly fitted or top-dose-only effect, or another doubt; inactive means no such curve, though single readings can be large; an effect the other way counts as inactive or inconclusive.

SMILES	Shiga toxin inh	NS1 inh	CHX counter	Giardia FBPA inh	LmPK inhibitor
COc1ccccc1NS(=O)(=O)c1cc([N+](=O)[O-])ccc1N/N=C/c1c(C)[nH]c2ccccc12	-20	9%	-5	-2%	-15%
C/C=C(\C)C(=O)C[Si](C)(C)c1ccccc1	/	/	/	1%	/
CC(C)CCNC(=O)C1CCN(S(=O)(=O)c2ccc(-n3cnnn3)cc2)CC1	20	4%	1	8%	-4%
Cn1c(N/N=C\c2cccc(O)c2)cc(=O)n(C)c1=O	24*	-4%	19*	?	-6%
Cc1ccc(NC(=O)Cc2nnc(SCC(=O)Nc3ccccc3)n2C)cc1	8	10%	7	4%	0%
Cc1cc(/C=C2\SC(N)=NC2=O)c(C)n1-c1ccccc1	45	8%	36*	-6%	2%
COc1ccc(NC(=O)c2cccnn2)cc1	29*	1%	24*	6%	-4%
CC(C)(C)NC(=O)NC(=O)COc1ccc(Br)cc1Br	136*	-42%	90*	0%	1%
Nc1nc(SCc2ccccc2[N+](=O)[O-])c2[nH]cnc2n1	/	0%	/	/	/
COc1ccc(Cl)c(NC(=O)C/C(C)=N/NC(=O)CCc2ccccc2)c1	-3	-1%	-4	0%	2%
Cc1c(I)c(=O)n(-c2ccccc2)n1C	-1	/	-4	-4%	/
Nc1nc(-c2ccco2)nn1C(=O)CCc1ccccc1	-5	-4%	7	-8%	6%
O=C(N/N=C\c1ccc(Cl)cc1)c1sccc1-n1cccc1	70*	-11%	33*	1%	7%
COCCNC(=O)CN1CCC(NC(=O)c2ccco2)CC1	50	-1%	22*	-7%	1%
CC(C)C[C@@H](N)C(=O)Nc1ccc2ccccc2c1	/	-7%	/	/	/
COc1ccc(C(=O)Nc2ccc(SC(F)F)cc2)cc1	98*	5%	49*	-5%	0%
COc1cc(/C=N/N2CCN(c3ccccc3OC)CC2)ccc1OC(C)=O	/	3%	19*	-3%	-7%
O=C(N/N=C/c1cccc(F)c1)c1c(O)c2c([nH]c1=O)CCCC2	36*	21%	26*	8%	-3%
COc1ccc(-c2ccc3ccccc3n2)cc1OC	133*	-16%	46*	-1%	-15%
CN(C)C1CCN(CCCOc2ccc(-c3ccc(C#N)cc3)cc2)C1 (centres undefined)	2	/	31*	3%	/
CCN(CC)c1ccc(CNc2nc3ccccc3n2CC)cc1	-13	-51%	2	6%	4%
CC(=O)N1CCN(c2ccc(NC(=O)c3ccc(Cl)cc3)cc2)CC1	-12	19%	-4	1%	-1%
O=C(NCCCN1CCOCC1)c1ccc(S(=O)(=O)N2CCOCC2)cc1	-9	10%	26*	12%	3%
CC(=O)c1cccc(NC(=O)Nc2ccc3c(c2)OCO3)c1	88*	9%	38*	/	0%
O=C(O)/C(=C\C(=O)c1ccccc1)Nc1ccccc1	83*	9%	51*	?	1%
SMILES	Shiga toxin inh	NS1 inh	CHX counter	Giardia FBPA inh	LmPK inhibitor
N#CCNC(=O)C1CC(=O)N(CCc2ccc(F)cc2)C1 (centres undefined)	/	15%	-1	-3%	1%
CCNc1ncc2nc(-c3cc(F)cc(F)c3)c(=O)n(Cc3ccc(F)cc3)c2n1	/	/	/	-3%	/
COc1ccc2[nH]c(-c3ccc(F)cc3F)cc(=O)c2c1	+	/	26*	-7%[89.2 µM]	/
COc1ccc(CNC(=O)[C@H](C)NC(=O)C2CCN(C(=O)[C@@H](N)Cc3ccccc3)CC2)cc1	1	-1%	-3	?	-12%
CC1(C)NC(=O)N(CC(O)CN(c2cccc([N+](=O)[O-])c2)S(=O)(=O)c2ccccc2)C1=O (centres undefined)	-5	1%	-9	/	-10%
CCc1nc(C)cc2c1sc1ccccc12	38	-4%	19*	-12%	9%
COc1ccc(N2CC(C(=O)N[C@H](C(=O)NC(C)c3ccccc3)C(C)C)CC2=O)cc1 (some centres undefined)	24	-7%	-2	/	10%
CCc1ccc(C2=NN(C(=O)OC)C(O)(C(F)(F)F)C2)cc1 (centres undefined)	62*	-3%	37*	0%	-17%
CCOc1cc(C(=O)NCc2ccco2)cc(OCC)c1OCC	-3	0%	-1	-5%	1%
CN1CCC/C1=C1/C(=O)N(c2ccccc2)N=C1NC(=O)Nc1cccc(Cl)c1	31	1%	-2	1%	8%
O=C(NNC(=O)c1ccccc1Br)c1cccc(Cl)c1	50*	-78%	83*	15%	-2%
O=C(NCC(c1cccnc1)N1CCOCC1)c1ccc2c(c1)OCO2 (centres undefined)	32	0%	10	1%	0%
Cc1ccc(SC2CCN(C(=O)C3CCC(=O)N(C4CC4)C3)CC2)cc1 (centres undefined)	49*	-7%	27	5%	6%
CCOC(=O)CCNC(=O)N1CCCC(Cc2ccccc2)(C(=O)OCC)C1 (centres undefined)	-4	18%	-3	7%	-1%
Cc1cc(C(F)F)n2nc(C(=O)Nc3c(F)cc(F)cc3Br)nc2n1	-6	7%	-3	4%	-12%
O=C(CSc1nnc(-c2ccncc2)o1)N1CCCCCC1	34	-2%	10	3%	-5%
O=c1c(=Nc2ccccc2O)c(=O)c2ccccc12	108*	-2%	21*	?	-7%
O=C(Nc1c(C(=O)N2CCCCC2)cnn1-c1ccccc1)c1ccccc1F	-11	-1%	-2	/	1%
COC(CNC(=O)c1ccc2c3c(onc13)-c1ccccc1C2=O)OC	75*	-3%	35*	?	-3%
C=CCNC(=O)Nc1ccc(Br)cc1Cl	60	-5%	13	3%	5%
C[C@@]12C(=O)N(Cc3ccccc3)CC(=O)N1[C@H](/C=C/c1ccccc1)[C@@H]1C(=O)N(c3ccccc3)C(=O)[C@@H]12	11	-3%	-1	5%	-4%
COc1ccc(C(=O)N/N=C2\CCc3ccccc32)cc1OC	34	3%	30*	1%	7%
NC(=O)c1cnn(-c2cccc(Cl)c2)c1N	11	-3%	7	4%	-10%
Cc1cc(C)n(-c2nc(-c3ccccc3)cs2)n1	112*	-13%	35	-2%	1%
S=C(Nc1ccc2cn[nH]c2c1)Nc1ccccc1Cl	51*	-4%	73*	?	2%
CCOc1ccccc1CN1CCNC(=O)C1CC(=O)NCc1nccn1CC (centres undefined)	-9	0%	6	-24%	1%
CCOC(=O)C1(CC2CCCCO2)CCN(S(=O)(=O)c2ccc(C)s2)CC1 (centres undefined)	28	1%	11	5%	11%
